Test results as given in PubChem BioAssay AID463173 (ICCB-Longwood Screening Facility, Harvard Medical School, 2010).
Screen size: about 52,000 compounds; about 1,700 (3.3%) were called active. This excerpt belongs to a sample that is enriched for actives. Unmarked numbers belong to inactive results. No stated cut-off is given here; in the data, active means survival mostly below about 52% (no sharp cut-off); inactive means mostly above about 56%.

System: Wild type
Assay: growth inhibition of S. aureus wild type versus tarO mutant, primary screen, teichoic acid synthesis inhibitors, RN4220, OD600 (AID 463173)
Settings: S. aureus RN4220 wild type/DeltatarO growth, OD600, 18 h, hits give low values, screened at 18.75 µg/mL (by protocol)

Row | Compound | survival
1 | COc1cccc(C2C(C(=O)Nc3ccccc3)=C(C)Nc3nc(-c4ccccc4)nn32)c1 (centres undefined) | 76%
2 | Cc1cc(=O)[nH]c(SCC(=O)N(c2ccccc2)c2ccccc2)n1 | 103%
3 | CC1(C)N=C(SCc2ccc(Cl)cc2)c2ccccc2N1 | 143%
4 | CC(C)c1ccc(OC(=O)c2cc(-c3ccccc3)on2)cc1 | 106%
5 | O=C(COCc1cc(-c2cccs2)on1)Nc1ccc(OC(F)(F)F)cc1 | 124%
6 | Cc1ccc(NC(=O)Nc2cn(C)c(=O)c3ccccc23)c(Cl)c1 | 69%
7 | Cc1ccc(C)c(N2CCN(Cc3nnc(-c4ccccc4)o3)CC2)c1 | 87%
8 | COc1cc(NS(=O)(=O)c2ccc3[nH]c4c(c3c2)CCCC4)cc(OC)c1OC | 129%
9 | COC(=O)c1ccc(Nc2ncnc3c2cnn3C)cc1 | 81%
10 | Cc1c(-c2nnc(SCC(=O)Nc3ccc(Br)cc3)o2)nnn1-c1ccc(F)cc1 | 80%
11 | Fc1cccc(CSc2nc(NCCc3ccccc3)c3ccccc3n2)c1 | -3% (active)
12 | Cc1cccc(-n2nc(C)c(C(=O)N3CCN(c4ccccc4)CC3)c2-n2cccc2)c1 | 53%
13 | CN(C)c1ccc(CNC(=O)c2ccc3nc(CCc4ccccc4)oc3c2)cc1 | 78%
14 | CCOC(=O)c1ccc(NC(=O)CC2Nc3cccc4cccc(c34)NC2=O)cc1 (centres undefined) | -13% (active)
15 | Cc1nn(C(C)(C)C)c(OC(=O)C(C)(C)C)c1Sc1ccccc1 | -9% (active)
16 | Cc1ccc(-c2nnc(Nc3ccc(Br)cc3)c3ccccc23)cc1S(=O)(=O)N1CCCCC1 | 89%
17 | Cc1ccc(C(=O)COC(=O)CCC(=O)Nc2ccc(Oc3ccccc3)cc2)cc1 | 90%
18 | CC(=O)c1cc(-c2ccc(F)cc2)n(CC(=O)Nc2cc(C)cc(C)c2)c1C | 66%
19 | COc1ccc(-c2[nH]c(-c3ccccc3)nc2SCC(=O)NC2CCCC2)cc1 | 80%
20 | Cc1ccc(-n2nc(C)c3c(C(=O)NCc4ccccc4)cc(C4CC4)nc32)cc1 | 82%
21 | Nc1ccc(-c2nc3c(Cl)cccc3[nH]2)cc1 | 125%
22 | CCOc1ccc(Cn2c(CNS(=O)(=O)c3ccc(CC)cc3)nc3cccnc32)cc1 | 69%
23 | Cc1oc2ncnc(N3CCCCC3)c2c1C(=O)NCC1CCN(Cc2ccc(F)cc2)CC1 | 90%
24 | CCN(C(=O)c1cc2c(s1)-c1ccccc1OC2)c1cc(Cl)ccc1OC | 8% (active)

Row | Compound | survival
25 | Cc1cc(NC(=O)c2ccccc2Cl)ccc1NC(=O)c1ccccc1 | 85%
26 | CC(C)(C)OC(=O)N1CCC(c2c(C(=O)NCCN3CCOCC3)cnn2-c2ccc(F)cc2F)CC1 | -3% (active)
27 | COc1ccc(-c2cc(C)no2)cc1S(=O)(=O)N1CC(C)Oc2ccccc21 (centres undefined) | -6% (active)
28 | COc1ccccc1-c1ccnc2c(-c3ccc(Br)cc3)c(C)nn12 | 77%
29 | CCOc1cc(CNCCSc2nnnn2C)cc(Cl)c1OCc1ccc(Cl)cc1 | -2% (active)
30 | Cc1cccc(NC(=O)CN2c3ccccc3S(=O)(=O)c3ccccc32)c1C | -3% (active)
31 | CN(C)c1ccc(CNC(=O)C2COc3ccccc3C2)cc1 (centres undefined) | 0% (active)
32 | CCCCn1c(NCc2ccc(OC)cc2O)nc2ccccc21 | 88%
33 | O=C(NCCCN1CCCCC1)c1cc(Sc2ccc(Cl)cc2)nc2ccccc12 | -1% (active)
34 | COc1cccc(C2CC(=O)Nc3c2ccc(C)c3C)c1OC (centres undefined) | 87%
35 | COc1ccc(OCCn2cnc3ccccc32)cc1 | 107%
36 | Cc1cccc(N2CCN(S(=O)(=O)c3ccc4c(c3)CCCN4C(=O)C3CCC3)CC2)c1C | 86%
37 | COc1ccc(Nc2ncnc3scc(-c4ccc(F)cc4)c23)cc1 | 79%
38 | O=C(NCCc1ccc(Cl)cc1)C1CCN(c2ncnc3c2nc2n3CCCCC2)CC1 | 80%
39 | COCCn1c(SCC(=O)c2ccccc2)nc2cc(C(=O)NC3CCCC3)ccc2c1=O | 76%
40 | CCc1ccc(S(=O)(=O)Nc2ccc3oc(C)c(C(=O)OCCOC)c3c2)cc1 | 60%
41 | O=c1cc(-c2ccc(F)cc2)nc(SCc2nc(-c3ccc(Cl)cc3)no2)[nH]1 | 88%
42 | CNC(=O)C1CCC(Cn2c(=O)c3sccc3n(CC(=O)NCc3ccccc3)c2=O)CC1 (centres undefined) | 0% (active)
43 | CN(C)c1ccc(N/C=C(\C#N)c2nc3ccccc3[nH]2)cc1 | 118%
44 | COc1ccc(CNC(=O)c2cnn(-c3ccccc3)c2-n2cccc2)cc1OC | 126%
45 | COc1ccc(Br)cc1[C@@H]1Nc2ccc(C(=O)O)cc2[C@@H]2C=CC[C@@H]21 | 65%
46 | CC1CCN(c2nc3c(-c4cccc(Br)c4)nnn3c3ccccc23)CC1 | 85%
47 | Cc1cc2c(cc(C(=O)OC(C(=O)NCC3CCCO3)C(C)C)n2C)o1 (centres undefined) | 120%
48 | O=C(CC(c1cccs1)N1Cc2ccccc2C1=O)Nc1ccccc1F (centres undefined) | 73%

Row | Compound | survival
49 | CCOC(=O)C1CCN(S(=O)(=O)c2cc(-c3onc(C)c3C)ccc2C)CC1 | 81%
50 | Cc1ccc(-c2nc(SCc3ccc(Br)cc3)n3[nH]c(=O)cc3n2)cc1 | 10% (active)
51 | Cc1ccccc1NC(=O)c1c(NC(=O)Cc2ccccc2)sc2c1CCC2 | 48%
52 | CCc1ccccc1NC(=O)Cn1nnc(C(=O)NCc2cccs2)c1N | 96%
53 | Cc1cccc(CNC(=O)c2cnc3sc(N4CCOCC4)nn3c2=O)c1 | 119%
54 | CCC1CN(C(=O)N2CCC(C(=O)NCc3cccc(OC)c3OC)CC2)c2cc(C)ccc2O1 (centres undefined) | 106%
55 | Cc1nc2c(-c3ccccc3)c(C)[nH]n2c(=O)c1Cc1ccc(C(C)C)cc1 | -5% (active)
56 | COc1cccc(OCc2nc3ccccc3n2CCOc2ccccc2C)c1 | 55%
57 | CC1CCN(C(c2ccccc2)c2sc3nc(-c4ccco4)nn3c2O)CC1 (centres undefined) | 68%
58 | CCOC(=O)C1=C(C)NC(=O)NC1c1c(O)ccc2ccccc12 (centres undefined) | 111%
59 | CC1(C)C(=O)NC(=O)N1CN1C(=O)NC(=O)C1(C)C | 111%
60 | COc1ccc(NC(c2nnc(-c3ccccc3)o2)c2ccccc2F)cc1Cl (centres undefined) | 65%
61 | Cc1ccc2c(CC(=O)N(Cc3ccc(N(C)C)cc3)Cc3ccco3)coc2c1C | 70%
62 | Cc1ccc(C)c(Oc2nc3c(c(=O)n(C)c(=O)n3C)n2Cc2ccccc2)c1 | 73%
63 | Cn1cc(CN(C(=O)Nc2ccc(Cl)c(Cl)c2)C2CCCCC2)c2ccccc21 | 60%
64 | CCCCn1cc(S(=O)(=O)c2ccc(CC)cc2)c(=O)c2cc(F)c(N3CCOCC3)cc21 | 73%
65 | Cc1cccc(OCC(=O)Nc2cccc(C(=O)OCc3cc(=O)n4c(C)csc4n3)c2)c1 | -6% (active)
66 | COc1cccc(-c2cc(C(F)(F)F)nc(NCCc3ccc(OC)c(OC)c3)n2)c1 | 25%
67 | CCOc1ccc(CNC(=O)CCn2nc(C)c3c(C)n(-c4ccccc4)nc3c2=O)cc1 | 129%
68 | CC(C)(C)OC(=O)N1CCC(c2c(C(=O)N3CCN(c4ncccn4)CC3)cnn2-c2ccc(F)cc2)CC1 | -1% (active)
69 | Cc1c(Cl)cccc1NC(=O)c1ccc2c(c1)nnn2C1CCCC1 | 120%
70 | O=C(c1cc2ccc3cccnc3c2[nH]1)N1CCN(c2ccccc2)CC1 | 59%
71 | COc1cc(Cl)c(C)cc1NC(=O)c1nn(C)c2c1CSc1ccccc1-2 | 85%
72 | Nc1c(C(=O)c2ccc(F)cc2)sc(Nc2ccccc2F)c1S(=O)(=O)c1ccc(Br)cc1 | 74%

Row | Compound | survival
73 | Cc1ccc(Nc2c(-c3ccc(C)s3)nc3ccccn23)cc1 | 31%
74 | Clc1cccc(N2CCN(c3nc4ccccc4n4cnnc34)CC2)c1 | 70%
75 | Cc1ccc(N(C)S(=O)(=O)c2nnc(NC(=O)CC(C)C)s2)cc1 | 87%
76 | CCc1ccccc1NC(=O)Nc1cc(C(=O)NCc2ccc(OC)cc2)ccc1N1CCCC1 | 128%
77 | CCc1ccc2nc(N(Cc3cccnc3)C(=O)c3cccs3)sc2c1 | 127%
78 | CC(=O)N1c2ccc(S(=O)(=O)N3CCCCCC3)cc2CC1C(=O)NCc1ccccc1F (centres undefined) | 131%
79 | O=C(c1cc(-c2ccccc2)on1)N1CCCc2ccccc21 | 114%
80 | CC(C)c1cnc2c(c1SCC(=O)NC(C)(C)C)c(=O)n(C)c(=O)n2C | 80%
81 | CNC(=O)c1c(NC(=O)c2ccc(S(=O)(=O)N3CCCCC3)cc2)sc2c1CCC2 | -2% (active)
82 | Cc1ccc(C)c(N2CCN(S(=O)(=O)c3ccc4oc(=O)c5ncn(C)c5c4c3)CC2)c1 | 81%
83 | CCOc1ccc(N(C)C(=O)C2CCN(S(=O)(=O)c3c(C)noc3/C=C/c3ccc(C)cc3)CC2)cc1 | 153%
84 | Cc1ccccc1C(=O)Oc1c(Sc2ccccc2)c(C)nn1C(C)(C)C | 50%
85 | CCCCCc1ccc(-c2ccc(Br)cc2)nc1 | -3% (active)
86 | CCOc1ccc(C(=O)NCc2ccc3c(c2)CCN3C(=O)c2ccc(Cl)cc2)cc1 | 81%
87 | Cc1nc(N2CCCC2)c2c(C(=O)N3CCN(c4cc(Cl)ccc4C)CC3)c(C)oc2n1 | 99%
88 | COc1ccccc1-c1nnc(SCC(=O)c2ccc(F)cc2)n1-c1ccccc1 | 0% (active)
89 | COc1ccccc1C(=O)Nc1ccc(-c2cc(C(F)(F)F)nn2-c2ccccc2)cc1 | 39%
90 | CCCn1c(SCC(=O)c2ccc3c(c2)OCCO3)nnc1-c1ccco1 | 100%
91 | Fc1ccc(Nc2nc3nonc3nc2Nc2cccc(C(F)(F)F)c2)cc1 | -1% (active)
92 | COc1ccc(CCNC(=O)c2ccc3c(c2)N(Cc2ccc(Cl)cc2)C(=O)c2ccccc2S3)cc1OC | 55%
93 | O=C(CSc1nc2c([nH]c3ccccc32)c(=O)n1-c1ccccc1)N1CCOCC1 | 75%
94 | COc1ccc(C2=NS(=O)(=O)N(C)C(C(=O)Nc3cc(C)ccc3O)=C2)cc1OC | 69%
